Drawing on PubChem BioAssay (NCATS), this text covers Potency for 20 compounds.

Inconclusive results are not listed. A call without a number means that no potency is given here. Calls of active or inactive are those of the source. Calls follow the shape of the dose curve; as a rule, active = well fitted cell-killing curve with a large enough effect; inconclusive = small, poorly fitted or top-dose-only effect; inactive = no such curve, though single readings can be large or run the other way.
Potency is read from the fitted curve at half-maximal effect.

A short description of the assay: qHTS of pediatric cancer cell lines to identify multiple opportunities for drug repurposing: Confirmatory screen for U-2 OS cells (AID 1347122). Also: nearly all actives have a fitted effect of over 65% in size. To be noted: U-2 OS osteosarcoma cell viability; series mostly up to 45.9 µM. The source says: Drug repurposing or repositioning has been offered as a strategy for drug development in oncology programs. This approach has special potential for childhood cancers and other rare or orphan diseases, where the expected return on new drug development has been a disincentive to pharmaceuticals.
In this project we exploit the poly-pharmacology of drugs to discover new indications via phenotypic screening of a panel of 19 well-characterized cell lines derived from solid tumors seen in children and adolescents. The goal is to identify approved drugs with previously unrecognized anticancer properties that has the potential to reveal new mechanisms and biological processes involved in carcinogenesis or drug resistance. We employed a titration-based paradigm (quantitative high-throughput screening or qHTS), where all compounds were tested at multiple concentrations for their effect on cell viability. Concentration-response curves (CRCs) were derived directly from the primary screen, and both potency and efficacy values were used to identify compounds with robust bioactivity profiles. We screened the NIH Chemical Genomics Center (NCGC) Pharmaceutical Collection (NPC) and Mechanism Interrogation Plate (MIPE) small molecule collections of approved and investigational compounds against these cell lines; and measured metabolically active cells after 48 hours of compound treatment as a proxy for cell viability.
Assay Submitter: Nathalia J. Martinez, National Center for Advancing Translational Sciences, National Institutes of Health, Rockville, MD, USA; email: natalia.martinez@nih.gov
[1] Shen, M et al. Quantitative high-throughput phenotypic screening of pediatric cancer cell lines identifies multiple opportunities for drug repurposing. Oncotarget 2017 Dec 19;9(4):4758-4772. PMID 29435139.
The cells were obtained from University of North Carolina (UNC), Pediatric Preclinical Testing Program (PPT), and Coriell Institute (CI).
qHTS cell viability assay:
Cells were assayed in growth media at a density of 500-1,000 cells/well. Five microliters of cells were dispensed into 1,536-well, white, solid-bottom, TC-treated plates (Greiner Bio One) using a multidrop dispenser and incubated at 37 degrees C, 5% CO2, under a humidified atmosphere for 5 hours. Twenty-three nanoliters of compounds and controls (neutral control DMSO or positive control bortezomib at final concentration of 2.3 µM) were subsequently transferred by Kalypsys pintool. For primary screens, the MIPE collection was tested at 11-point dilutions (final concentrations range from 0.78 nM to 46 µM) and the NPC collection at 8-point dilutions (final concentrations range from 0.59 nM to 46 µM). Compounds tested in follow-up screens were assayed at 11-point dilutions. Cells were incubated for 48 hours, followed by addition of 3 µL of CellTiter-Glo (Promega). After a 15 min incubation at room temperature, samples were analyzed for luminescence intensity using a ViewLux High-throughput CCD imager equipped with clear filters.
On the technique in general: Quantitative high-throughput screening tests each substance at several concentrations.
Take `Nc1ccc2cc3ccc(N)cc3nc2c1`: the Potency is 9.27 µM (active).

In the case of `N=C(N)c1ccc(OCCCOc2ccc(C(=N)N)cc2)cc1`, the Potency was 0.465 µM (active).

For the compound `CO[C@@H]1[C@@H](OC)[C@H](C)[C@@](O)(CC(=O)O)O[C@H]1[C@H](C)[C@H]1O[C@@]2(CC[C@@](C)([C@H]3CC[C@@](C)([C@@H]4O[C@@H]([C@H]5O[C@](C)(O)[C@H](C)C[C@@H]5C)C[C@@H]4OC4C[C@H](OC)[C@@H](OC)[C@H](C)O4)O3)O2)C[C@H](O)[C@H]1C` (stereo not given in full), the Potency is 0.329 µM (active).

Take `CCOC(=O)O[C@]1(C(=O)OCCl)CC[C@H]2[C@@H]3CCC4=CC(=O)C=C[C@]4(C)[C@H]3[C@@H](O)C[C@@]21C`: the Potency result is “inactive”.

With `CCC1=C[C@@H]2CN(C1)Cc1c([nH]c3ccccc13)[C@@](C(=O)OC)(c1cc3c(cc1OC)N(C)[C@H]1[C@@](O)(C(=O)OC)[C@H](OC(C)=O)[C@]4(CC)C=CCN5CC[C@]31[C@@H]54)C2`, the Potency was 0.185 µM (active).

With `CCN(CC)CC(=O)OCC(=O)[C@@]1(O)CC[C@H]2[C@@H]3CCC4=CC(=O)CC[C@]4(C)[C@H]3[C@@H](O)C[C@@]21C`, the Potency entry is “inactive”.

Regarding `Nc1c2ccccc2nc2ccccc12`, the Potency is 14.7 µM (active).

For `Cc1cc(OCCOCC[N+](C)(C)Cc2ccccc2)ccc1C(C)(C)CC(C)(C)C`, the Potency is 23.3 µM (active).

As for `C[C@H]1C[C@@H]2[C@H]([C@@H](O)C[C@@]3(C)[C@H]2CC[C@]3(O)C(=O)CO)[C@@]2(C)C=CC(=O)C=C12`, the Potency entry was “inactive”.

As to `O=[N+]([O-])c1ccc(O)c2ncccc12`, the Potency entry was “inactive”.

As for `CCC(=O)O[C@]1(C(=O)COC)[C@@H](C)C[C@H]2[C@@H]3CCC4=CC(=O)C=C[C@]4(C)C3(F)[C@@H](O)C[C@@]21C` (stereo not given in full), the Potency result was “inactive”.

As for `COc1cc(/C=C/C(N)=O)cc(OC)c1OC`, the Potency result is “inactive”.

Regarding `CCc1cc2cc(OC)c(OC)cc2c(Cc2ccccc2)n1`, the Potency entry was “inactive”.

Take `CC(C)=CCC/C(C)=C/CC/C(C)=C/C(=O)OCC(=O)[C@@]1(O)CC[C@H]2[C@@H]3CCC4=CC(=O)C=C[C@]4(C)[C@H]3[C@@H](O)C[C@@]21C`: the Potency was 20.8 µM (active).

For the compound `COc1c(C)c2c(c(O)c1C/C=C(\C)CCC(=O)OCCN1CCOCC1)C(=O)OC2`, the Potency was 0.185 µM (active).

With `CCCCC(CC)CNC(=O)CC(C)OC(=O)CCC(=O)O` (stereo not given), the Potency entry was “inactive”.

Turning to `CC(=O)[C@@]1(O)CC[C@H]2[C@@H]3C[C@H](C)C4=CC(=O)CC[C@]4(C)[C@H]3CC[C@@]21C`, the Potency entry is “inactive”.

On to `CC(C)(C)CC(=O)OCC(=O)[C@@]1(O)CC[C@H]2[C@@H]3CCC4=CC(=O)C=C[C@]4(C)[C@H]3[C@@H](O)C[C@@]21C`, for which the Potency result was “inactive”.

As for `C[C@]12CCC(=O)C=C1CC[C@@H]1[C@@H]2[C@@H](O)C[C@@]2(C)[C@H]1CC[C@]2(O)C(=O)COC(=O)CCC(=O)O`, the Potency entry was “inactive”.

For the compound `CC(=O)OCC(=O)[C@@]1(O)[C@H](OC(C)=O)C[C@H]2[C@@H]3CCC4=CC(=O)C=C[C@]4(C)[C@@]3(F)[C@@H](O)C[C@@]21C`, the Potency result is “inactive”.
